Compounds with a hit are over-represented: about 11% of the library has one in this group of screens.
hNpr1 antagonist: blocks ANP-stimulated signaling of human Npr1 receptor. HEK293 hNpr1 GloSensor cGMP, ANP-stimulated luminescence. Potency, µM (titrated, usually from 46.3 µM), inactives show at the top dose activity change, negative = inhibition, most hits filed as inhibitors. 76,000 compounds, 1.6% hits; calls by dose curve; further: on the % scale 0 is the no-effect control and ±100 the full control effect; nearly all actives have a fitted effect of over 60% in size
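Compound pre-incubated 30 min at room temperature on GloSensor-loaded HEK293 cells stably carrying hNpr1 and the pGS-40F cGMP biosensor. Stimulation uses hNppA at 0.1 nM final; luminescence is taken at baseline and 20 min post-agonist.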
Luciferase inh: inhibitors of firefly (Photinus pyralis) luciferase; 76,000 compounds, 2.5% hits; purified P. pyralis luciferase, luminescence, biochemical; Potency, µM (titrated, usually from 115 µM), most hits filed as inhibitors; P08659; further: on the % scale 0 is the no-effect control and ±100 the full control effect; nearly all actives have a fitted effect of over 65% in size
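Biochemical qHTS: compound (6-point titration) added to 10uM D-luciferin plus 10uM ATP in Tris acetate pH 7.5 buffer with Mg, Tween-20 and BSA, then purified enzyme at 10nM; light output imaged.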
NIH3T3 tox: kills NIH 3T3 cells; AID 1345082; Potency, µM (titrated, usually from 96.7 µM), without a hit: top-dose activity change, negative = cytotoxicity, hits mostly inhibitors; 94,000 compounds, 4.3% hits; NIH 3T3 viability, CellTiter-Glo ATP luminescence, 48-72 h; further: on the % scale 0 is the no-effect control and ±100 the full control effect; nearly all actives have a fitted effect of over 55% in size
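Luminescent ATP readout (CellTiter-Glo, 10 min RT) after 48 or 72 hr compound exposure of NIH 3T3 cells seeded at 400 cells/well in 1536-well format; quantitative HTS.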
HEK293 tox: kills HEK 293 cells; Potency, µM (top dose mostly 115 µM), inactives show top-dose activity change, negative = cytotoxicity, usual class: inhibitors; AID 1345083; HEK 293 viability, ATP luminescence (CellTiter-Glo), 48-72 h; 94,000 compounds, 6.6% hits; further: on the % scale 0 is the no-effect control and ±100 the full control effect; nearly all actives have a fitted effect of over 60% in size
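ATP-coupled CellTiter-Glo luminescence served as viability read-out, recorded 10 min after reagent addition at room temperature. HEK 293 cells, 250 cells/well, had been incubated with pintool-transferred compound for 48 or 72 hr at 37 degree Celsius.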
Npr1 antag conf: hNpr1 antagonism, confirmation assay | shares compounds with hNpr1 antagonist | HEK293 hNpr1 cGMP GloSensor luminescence, ANP-stimulated | Potency, µM (doses to about 57.6 µM), for inactives: top-dose activity change, negative = inhibition, hits mostly inhibitors | 1,400 compounds, 76% hits; calls by dose curve; further: nearly all actives have a fitted effect of over 70% in size
Npr2 selectivity: antagonizes human Npr2, subtype selectivity check | shares compounds with hNpr1 antagonist | HEK293 hNpr2 GloSensor cGMP luminescence, CNP-stimulated | Potency, µM (titrated, usually from 57.6 µM), for the others: top-dose activity change, negative = inhibition, most hits filed as inhibitors | 1,400 compounds, 67% hits | AID 1347046; calls by dose curve; further: nearly all actives have a fitted effect of over 70% in size
FLuc inh counter: FLuc enzyme inhibition, Npr1 counter-screen; 1,400 compounds, 0.7% hits; purified FLuc enzyme, luminescence, Km substrate; Potency, µM (titrated, usually from 57.6 µM), inactives show top-dose activity change, negative = inhibition, usual class: inhibitors; shares compounds with hNpr1 antagonist; further: series mostly up to about 58 µM; 0% is about no effect
GloSensor cGMP: reduces cGMP signal in GloSensor control cells; shares compounds with hNpr1 antagonist; HEK293 GloSensor cGMP, SNP-stimulated, luminescence; Potency, µM (series often up to 57.6 µM), for the others: top-dose activity change, negative = inhibition, usual class: inhibitors; 1,400 compounds, 69% hits; calls by dose curve; further: on the % scale 0 is the no-effect control and ±100 the full control effect; nearly all actives have a fitted effect of over 70% in size
* hit, by the source's call; i = inactive; ? = inconclusive; / = no result given; [ ] = dose if it differs, or a comment. Unless noted, the call rests on the fitted dose curve; in most records, active means well fitted curve in the direction sought with a large enough effect; inconclusive means small, poorly fitted or top-dose-only effect, or another doubt; inactive means no such curve, though single readings can be large; an effect the other way counts as inactive or inconclusive. Potency means the concentration at half of the fitted maximal effect.

SMILES	hNpr1 antagonist	Luciferase inh	NIH3T3 tox	HEK293 tox	Npr1 antag conf	Npr2 selectivity	FLuc inh counter	GloSensor cGMP
COCCn1ccc2c(C3=CCOCC3)nc(-c3cccc4[nH]ncc34)cc21	-11%[70.6 µM]	i	?	?	/	/	/	/
CC(C)N1CCN(C(=O)CCC2CCN(S(=O)(=O)c3ccccc3F)CC2)CC1	4%	i	0%	-9%	/	/	/	/
COc1cccc(-c2noc(CC3CCN(C(=O)c4ccccc4)CC3)n2)c1	7.9µM*	i	?	40µM*	9.7µM*	11µM*	-6%	9.7µM*
COc1cccc(CNC(=O)c2ccc(-c3ccc(N4CCSCC4)nc3)cc2)c1	?	?	-14%	?	/	/	/	/
CN(C)[S+](=O)([O-])c1ccc2c(c1)OCCN(Cc1cccc(F)c1F)C2	-2%[70.6 µM]	i	?	?	/	/	/	/
C[S+](=O)([O-])c1cccc(NC(=O)c2nnn3c2CN(Cc2cccc(Cl)c2)C(=O)CC3)c1	3%	i	?	?	/	/	/	/
COc1cc(OC)cc(C(=O)N2CCC(c3n[nH]c(=O)n3-c3ccccc3)CC2)c1	0%	i	?	-4%	/	/	/	/
Cc1cccc2c1nc1n2[C@@H](CNCc2ccc(S(C)(=O)=O)cc2)COC1	25µM*	i	?	?	31µM*	35µM*	0%[86.2 µM]	22µM*
C=CCN(C)C(=O)CC1COc2ccc(C(=O)N(C)C)cc2N1C (stereo not drawn)	5%	i	-12%	-9%	-6%	-7%	2%	-7%
COc1cccc(Nc2ncc3c(n2)C(C)(C(=O)NCCN2CCOCC2)CC3)c1 (stereo not drawn)	-3%[70.6 µM]	i	?	?	/	/	/	/
CC1(COc2ccccc2)COc2ccc(C(=O)N3CCOCC3c3ccncc3)cc2N1 (stereo not drawn)	-25%	i	?	?	?	?	4%	?
CSc1ncc(CN2CCC(n3nccc3NC(=O)Cc3ccccc3)CC2)cn1	0%	i	-25%	-11%	/	/	/	/
O=C(c1ccsc1)N1CCC2(CC1)NC(=O)N(Cc1ccccc1)C2=O	-10%	i	?	-26%	/	/	/	/
CCCCCC(=O)N1C[C@@H](C(N)=O)[C@@H]2Oc3ccc(Cl)cc3[C@@H]21	/	/	-30%	?	/	/	/	/
O=C(NCc1ccccc1)c1nc2c(o1)CCN(Cc1ccc(F)c(Cl)c1)CC2	22µM*	i	45µM*	?	28µM*	28µM*	-2%[86.2 µM]	20µM*
CCOc1ccc(C(O)Cn2ccn3nc(-c4ccccc4C)cc3c2=O)cc1 (stereo not drawn)	13µM*	i	?	35µM*	17µM*	?	0%	11µM*
CN(Cc1ccc(-c2ccccc2)cc1)Cc1ccc(N(C)C)cc1	-10%	i	-28%	?	/	/	/	/
Cc1cc(C(=O)N2CCC3(CC2)CC(N(Cc2ccc(F)cc2)C2CC2)CCO3)n(C)n1 (stereo not drawn)	?	i	?	?	27µM*	?	0%	27µM*
CCCCn1c(=O)c(C(=O)N2CCN(C(C)=O)CC2)nc2cccnc21	/	/	-21%	0%	/	/	/	/
O=C(O)COc1ccc(-c2nccc3c2C(=O)N(Cc2cccc(C(F)(F)F)c2)CC(CNC(=O)C2CCOCC2)O3)cc1 (stereo not drawn)	?	i	?	?	8.6µM*	?	5%	5.4µM*

Screens: PubChem, National Center for Advancing Translational Sciences (NCATS)
